CHT inh: human CHT choline transport inhibition; Q9GZV3; CHT-expressing cells, membrane potential dye, choline response; hits give low values; B-score at 10 µM; hit rate 0.86% among 310,000;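 active = B-score over 3 SD under the library average, and starting fluorescence ratio not unusually high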;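 note: choline stimulus applied at its EC90 after an EC20 pre-addition; B-score computed on integrated fluorescence ratio after choline addition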
IDE cell activ: IDE (human) activation, cell-based; P14735; HEK cells, FAbeta-B cleavage, fluorescence polarization; 0% vehicle, 100% cell-free pure enzyme wells; activation, % at 5.96 µM; hit rate 0.073% among 340,000; AID 493087;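 active = activation above the mean of all tested compounds plus 3 SD, set per screening campaign, cut at about 17% in these data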
IDE cell inh: cellular human IDE inhibition; P14735; HEK cells, FAbetaB cleavage, fluorescence polarization; inhibition, % at 5.59 µM; hit rate 0.41% among 320,000; AID 434962;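 active = percent inhibition above the average of all tested compounds plus 3 SD, set per screening campaign, cut at about 16% in these data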;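 note: IDE supplied by intact live HEK cells; FP after avidin binding of uncleaved biotin substrate so inhibition keeps polarization high; 0% = DMSO wells and 100% = 60 µM reference IDE inhibitor Ii1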
ANO1 activ: activates or potentiates the mouse TMEM16A chloride channel. Q8BHY3. HEK293 TMEM16A/YFP-H148Q/I152L, iodide quench fluorescence; hits give low values. B-score at 10 µM. hit rate 0.3% among 340,000;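 active = fluorescence-ratio B-score plate-corrected deviation score at least 3 library SD below zero, with starting fluorescence score within 5 deviations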;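 note: channel opened by trigger with iodide after compound preincubation; score built on the fluorescence ratio of max minus min over baseline; more negative score means more quench and so TMEM16A activation or potentiation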
Target sequence (Q8BHY3 whole entry, looked up): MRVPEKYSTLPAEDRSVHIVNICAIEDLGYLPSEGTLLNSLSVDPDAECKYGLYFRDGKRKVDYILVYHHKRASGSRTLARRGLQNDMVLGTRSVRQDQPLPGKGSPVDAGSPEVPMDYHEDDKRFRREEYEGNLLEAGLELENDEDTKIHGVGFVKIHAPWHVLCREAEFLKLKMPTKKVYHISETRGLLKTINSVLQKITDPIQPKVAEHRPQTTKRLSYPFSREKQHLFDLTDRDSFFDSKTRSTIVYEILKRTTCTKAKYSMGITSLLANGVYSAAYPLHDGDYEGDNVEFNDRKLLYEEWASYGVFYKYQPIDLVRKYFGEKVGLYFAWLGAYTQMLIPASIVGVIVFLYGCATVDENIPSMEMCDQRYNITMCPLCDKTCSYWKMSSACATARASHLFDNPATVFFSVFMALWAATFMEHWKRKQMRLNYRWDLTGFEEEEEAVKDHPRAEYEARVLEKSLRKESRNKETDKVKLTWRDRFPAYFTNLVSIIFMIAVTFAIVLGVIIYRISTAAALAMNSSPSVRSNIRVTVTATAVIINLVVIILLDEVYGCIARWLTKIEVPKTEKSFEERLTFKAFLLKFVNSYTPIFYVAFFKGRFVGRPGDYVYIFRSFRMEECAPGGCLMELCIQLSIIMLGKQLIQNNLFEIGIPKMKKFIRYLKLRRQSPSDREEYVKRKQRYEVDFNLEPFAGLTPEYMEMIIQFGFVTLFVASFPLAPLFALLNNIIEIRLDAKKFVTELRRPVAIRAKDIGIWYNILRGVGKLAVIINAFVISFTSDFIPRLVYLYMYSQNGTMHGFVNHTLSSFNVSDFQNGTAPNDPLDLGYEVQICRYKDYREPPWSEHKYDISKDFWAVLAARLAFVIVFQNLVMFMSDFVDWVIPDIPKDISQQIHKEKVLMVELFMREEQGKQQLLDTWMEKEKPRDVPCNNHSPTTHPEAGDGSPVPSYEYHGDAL
ANO1 block: mouse TMEM16A channel inhibition, primary screen; Q8BHY3; HEK293 TMEM16A/YFP iodide influx fluorescence, ionomycin; normalized B-score (activity score, 25-100; higher = stronger inhibition) at 10 µM; hit rate 1.2% among 310,000;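 active = ratio plate-corrected score three or more library SD toward inhibition, starting fluorescence score within five deviations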;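 note: score derived from kinetic fluorescence span divided by baseline fluorescence per well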
CHT PAM: allosteric activators of human choline transporter CHT | Q9GZV3 | CHT-expressing cells, membrane potential dye, choline EC20; hits give high values; LV-AA mutant CHT in HEK293 cells | B-score at 10 µM | hit rate 0.49% among 310,000 | AID 488977;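 active = initial fluorescence not abnormally high and integrated response B-score, plate-corrected, over 3 SD above library mean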
CHT inh conf: human CHT inhibition, confirmatory screen | shares compounds with CHT inh | hit rate 70% among 2,400 | CHT activity remaining % of control (hits give low values), % at 10 µM | CHT-expressing cells, choline membrane potential dye; LV-to-AA substituted CHT, HEK293 cells;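 active = choline transporter activity left, mean of duplicates at 10 µM, below buffer-only control mean minus 3 SD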;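 note: depolarization triggered by choline at its EC90 following an EC20 pre-addition; 0% = hemicholinium-3 full block and 100% = buffer-only control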
HEK293 CHT ctr: counter-screen for CHT inhibitors: effect in parental HEK293 cells; shares compounds with CHT inh; membrane potential dye, choline response; active = decrease or increase beyond buffer ±3SD; membrane potential ratio readout (active if shifted either direction beyond buffer ±3SD; no single direction) at 10 µM; hit rate 4% among 2,400;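 note: parental cells lack the transporter so any hit is non-specific; ratio is peak minus trough fluorescence over baseline after EC90 choline challenge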
The depositor's hits bear a star; i = inactive; / = no result shown. In the library only some 2.7% were active in any assay of this set; here they are far more common.

SMILES	CHT inh	IDE cell activ	IDE cell inh	ANO1 activ	ANO1 block	CHT PAM	CHT inh conf	HEK293 CHT ctr
CCCS(=O)(=O)N1CCN(Cc2ccco2)CC1	-6.69*	1.4	-1.5	i	i	i	i	i
Cc1ccc(S(=O)(=O)NNC(=O)c2sc3nc(C)cc(C)c3c2-n2cccc2)cc1	-4.97*	3.5	7.3	i	i	i	i	i
CCN(CCNC(=O)CN1CCN(Cc2ccc(Cl)cc2)C1=O)c1ccccc1	-6.17*	0.4	-5.6	i	i	i	66.3%*	i
CCN(CCn1cccn1)C(=O)c1cc(COc2c(F)cccc2F)on1	-5.52*	3.8	-1.7	i	i	i	i	i
CCOC(=O)Cc1c[nH]c2ccc([N+](=O)[O-])cc12	/	6.0	/	i	/	/	/	/
O=C(COc1ccccc1/C=C1\SC(=O)NC1=O)Nc1ccc(F)cc1	-6.91*	0.5	-0.3	i	i	i	i	i
CCOC(=O)c1cc(C(=O)NC(C)c2ccccc2)c(=O)[nH]c1C (configuration not stated)	-11.5*	-1.3	-4.8	i	i	i	26.3%*	i
CCOC(=O)c1sc(=S)n(-c2ccccc2)c1N(C(C)=O)C(C)=O	-6.23*	5.6	-1.1	i	i	i	65.4%*	i
Cc1nc(SCC(=O)N2CCCCCC2)c2c(=O)n(C)c(=O)n(CC(C)C)c2n1	/	-9.5	/	i	/	/	/	/
Cc1ccc(NC(=O)Cn2nnc(C(=O)NCc3cccs3)c2N)cc1F	i	1.2	-0.4	i	i	i	/	/
O=C(NC1CCCC1)c1ccc(COc2ccccc2Br)o1	-5.14*	-1.0	2.2	i	i	i	i	i
NC(=O)CCCn1c(C(=O)c2ccc(Cl)cc2)c2ccc([N+](=O)[O-])cc2[n+]1[O-]	i	1.3	0.2	i	i	i	/	/
CC1CCC(NC(=O)Cn2c3c(c(-c4ccccc4Cl)cc2=O)CCC3)CC1 (configuration not stated)	-6.81*	-8.4	5.2	i	i	i	45.6%*	i
CCCCn1c(Nc2ccccc2)nc2ccccc21	i	4.1	-8.1	i	i	i	/	/
CCOC(=O)c1ccccc1NC(=O)COC(=O)CCNS(=O)(=O)c1cccs1	/	-1.2	/	i	/	/	/	/
CCOC(=O)C1CCN(CC(O)COc2ccc(S(=O)(=O)N3CCCC3)cc2[N+](=O)[O-])CC1 (configuration not stated)	/	0.2	/	i	/	/	/	/
Oc1ccc(-c2n[nH]c(C(F)(F)F)c2-c2ccccc2)c(O)c1	-5.21*	/	2.3	i	100*	i	62.4%*	i
NC(=O)c1c(NC(=O)COC(=O)c2ccc(O)c(Cl)c2)sc2c1CCCC2	/	1.6	0.2	i	/	/	/	/
NC1=NC[C@@H](Cc2ccc(O)cc2)N1CCc1cc(C(F)(F)F)cc(C(F)(F)F)c1	i	5.5	0.1	i	i	i	/	/
O=[N+]([O-])c1cc(Br)c(O)c(/C=N/Nc2nnnn2-c2cccc3ccccc23)c1	-9.24*	7.7	0.2	i	100*	i	33.2%*	i
Cc1ccc(C(C)NC(=O)C2CCCC2)cc1C (configuration not stated)	-5.39*	1.1	2.6	i	i	i	44.0%*	i
Cc1ccc2c(c1)c(CC(=O)Nc1ccc(C)c(F)c1)c(C(=O)O)n2C	-5.4*	1.7	-13.1	i	i	i	63.3%*	i
CC(CC(=O)N1CCN(c2ccccc2)CC1)S(=O)(=O)c1ccc2c(c1)NC(=O)CO2 (configuration not stated)	i	7.6	0.2	i	i	i	/	/
Cc1ccccc1NC(=O)N1CCNC(=O)C1CC(=O)Nc1cc(Cl)ccc1Cl (configuration not stated)	i	2.3	-3.6	i	i	i	/	/
CCOc1ccc(/C=C2\SC(=S)N(CC(=O)N(CCO)C(C)(C)C)C2=O)cc1	i	0.1	-10.5	i	i	i	/	/
Cc1ccc(-c2csc3ncn(CC#N)c(=O)c23)cc1	-5.61*	-3.5	-5.3	i	i	i	50.0%*	i

Screening data (PubChem BioAssay)
